Potency and activity change, negative = inhibition data for 40 compounds are collected here from PubChem BioAssay (NCATS).

Records with an inconclusive call do not appear. Where a call stands in place of a potency, no number is given. A number with no mark means an inactive call. Calls of active or inactive are those of the source. Calls follow the shape of the dose curve; as a rule, active = well fitted inhibition curve with a large enough effect; inconclusive = small, poorly fitted or top-dose-only effect; inactive = flat fitted curve, though single readings scatter. Where a SMILES comes first, the peptide text is derived from it. The star is where a group is joined. AFC = O=c1cc(C(F)(F)F)c2ccc(N*)cc2o1

The target in the assay is Calcium and integrin-binding protein 1 (Homo sapiens) (UniProt Q99828). The experiment in a line: Primary qHTS for Identification of Calcium Integrin Binding Protein 1 (CIB1) Competitor (AID 1508620). Also: top concentration of the series differs between compounds. Particulars: CIB1-GST / FITC-alphaIIb peptide fluorescence polarization; series mostly up to 114 µM. The method in brief: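 Fluorescence polarization competition: GST-tagged CIB1 (1 uM final) preincubated with compound 15 min at room temperature, then FITC-labelled alphaIIb peptide (100 nM final) added. After 15 min at room temperature, polarization read at Ex 480/Em 540.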
Chain of Calcium and integrin-binding protein 1 (Homo sapiens) (Q99828 whole entry, looked up): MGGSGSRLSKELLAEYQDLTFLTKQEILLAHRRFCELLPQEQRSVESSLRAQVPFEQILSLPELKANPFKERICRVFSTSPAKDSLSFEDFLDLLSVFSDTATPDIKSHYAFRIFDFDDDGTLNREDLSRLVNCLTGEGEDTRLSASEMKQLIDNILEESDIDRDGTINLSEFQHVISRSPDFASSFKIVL
With `COc1cc(Nc2nc3c(s2)CCCC3c2ccc(F)cc2)ccc1-n1cnc(C)c1` (stereo not given), the Potency result was “inactive”.

With `COc1cc2occc2c(O[C@@H]2O[C@H](CO)[C@@H](O)[C@H](O)[C@H]2O)c1CCC(=O)O`, the Potency entry was “inactive”.

`CC(C)C1=CC2C(CC[C@]2(C)O)[C@](C)(O)CC1` (stereo not given in full): the Potency entry was “inactive”.

Consider `CO[C@H]1C[C@@H]2CC[C@@H](C)[C@@](O)(O2)C(=O)C(=O)N2CCCC[C@H]2C(=O)O[C@H]([C@H](C)C[C@@H]2CC[C@H](n3cnnn3)[C@H](OC)C2)CC(=O)[C@H](C)/C=C(\C)[C@@H](O)[C@@H](OC)C(=O)[C@H](C)C[C@H](C)/C=C/C=C/C=C/1C`, for which the Potency entry was “inactive”.

Take `COc1cc(/C=C/C=O)cc(OC)c1O[C@@H]1O[C@H](CO)[C@@H](O)[C@H](O)[C@H]1O`: the Potency result is “inactive”.

Take `C[C@H]1Oc2cc(cnc2N)-c2c(nn(C)c2C#N)CN(C)C(=O)c2ccc(F)cc21`: the Potency entry was “inactive”.

In the case of `COc1c(C)c(OCC(O)C(C)(C)O)cc2c1COC2=O` (stereo not given), the Potency entry is “inactive”.

On to `COc1ccc(C(O)C(C)OC2OC(CO)C(O)C(O)C2O)cc1` (stereo not given), for which the Potency entry was “inactive”.

With `CCOC(=O)C(CCc1ccccc1)NC1CSC(c2cccs2)CN(CC(=O)O)C1=O` (stereo not given), the Potency entry is “inactive”.

Regarding `COC(=O)N1CCC(n2ncc3c(N4CCOCC4)nc(-c4ccc(NC(=O)Nc5ccc(CO)cc5)cc4)nc32)CC1`, the Potency result was “inactive”.

On to `O=C(OC[C@@]1(O)CO[C@@H](O[C@H]2[C@H](Oc3ccc(O)cc3)O[C@H](CO)[C@@H](O)[C@@H]2O)[C@@H]1O)c1ccc(O)cc1`, for which the Potency result was “inactive”.

As for `C=C1CC[C@H]2[C@@](C)(CCC(O)[C@@]2(C)CO)[C@@H]1CCC1=CCOC1=O` (stereo not given in full), the Potency result was “inactive”.

For `CCOc1ccc(S(=O)(=O)n2c(C)nc3ccccc32)cc1`, the Potency entry was “inactive”.

Regarding `COc1cccc(-c2cc(NCc3ccc4c(c3)OCO4)nc(N)n2)c1`, the Potency result was “inactive”.

With `O=C(/C=C/c1ccccc1)OC[C@]12O[C@H]1[C@@H](O)[C@@H]1C=CO[C@@H](O[C@@H]3O[C@H](CO)[C@@H](O)[C@H](O)[C@H]3O)[C@@H]12`, the Potency result was “inactive”.

Turning to `CC(Oc1cc(-n2cnc3ccc(CN4CCN(C)CC4)cc32)sc1C(N)=O)c1ccccc1C(F)(F)F` (stereo not given), the Potency result was “inactive”.

Regarding `COC1CC(O[C@H]2CC[C@@]3(C)C(=CC[C@]4(O)C3[C@H](OC(C)=O)[C@@H](OC(=O)c3ccccc3)[C@]3(C)[C@@H](C(C)=O)CC[C@@]34O)C2)OC(C)C1OC1CC(OC)C(OC2CC(OC)C(OC3OC(C)C(OC4OC(CO)C(O)C(O)C4O)C(OC)C3O)C(C)O2)C(C)O1` (stereo not given in full), the activity change, negative = inhibition was -4.32% [at 12.4 µM].

Take `CC(=O)N[C@@H](Cc1c[nH]c2ccccc12)C(=O)N[C@@H](CCC(=O)O)C(=O)N[C@@H](Cc1cnc[nH]1)C(=O)N[C@@H](CC(=O)O)C(=O)Nc1ccc2c(C(F)(F)F)cc(=O)oc2c1` (Ac-WEHD-{AFC}): the Potency result was “inactive”.

With `CCOc1ccc(NC(=S)N2CCC(C(O)(c3ccccc3)c3ccccc3)CC2)cc1`, the Potency entry was “inactive”.

Consider `Cc1ccc(S(=O)(=O)n2ccc(-c3c(-c4ccc(Cl)cc4)noc3C)n2)cc1`, for which the Potency result is “inactive”.

`CC1(C)CCC(C)(C)c2cc(C3(c4ccc(C(=O)O)cc4)OCCO3)ccc21`: the Potency result was “inactive”.

For the compound `COc1ccc(-n2[nH]c(=O)c3[nH]c4cc(Cl)ccc4c(=O)c3c2=O)c(C)c1`, the Potency result was “inactive”.

With `COc1ccc(-c2c(-c3cc(C(=O)O)ccn3)ncn2C)cc1`, the Potency result is “inactive”.

With `Cc1cnc(Nc2ccc(F)cc2Cl)nc1-c1c[nH]c(C(=O)NC(CO)c2cccc(Cl)c2)c1` (stereo not given), the Potency result was “inactive”.

In the case of `C/C=C(\C)C(=O)O[C@@H]1CC2[C@@H](CC=C3C[C@@H](O[C@H]4C[C@H](OC)[C@H](O[C@H]5C[C@H](OC)[C@H](O[C@@H]6O[C@H](C)[C@@H](O[C@H]7C[C@H](OC)[C@H](O[C@@H]8O[C@H](CO)[C@@H](O)[C@H](O)[C@H]8O)[C@@H](C)O7)[C@H](OC)[C@H]6O)[C@@H](C)O5)[C@@H](C)O4)CC[C@@]32C)[C@@]2(O)CC[C@H](C(C)=O)[C@@]12C` (stereo not given in full), the activity change, negative = inhibition was 2.76% [at 12.4 µM].

Turning to `CC/C=C\CCO[C@@H]1O[C@H](CO)[C@@H](O)[C@H](O)[C@H]1O`, the Potency entry was “inactive”.

For the compound `C[C@@H]1CC[C@@]2(OC1)O[C@H]1C[C@H]3[C@@H]4CC=C5C[C@@H](O)CC[C@]5(C)[C@H]4CC[C@]3(C)[C@H]1[C@@H]2C`, the Potency entry was “inactive”.

Take `CC1(C)CC[C@]2(C(=O)OC3OC(CO)C(O)C(O)C3O)CC[C@]3(C)C(=CCC4[C@@]5(C)CC[C@H](OC6OC(C(=O)O)C(O)C(OC7OC(CO)C(O)C(O)C7O)C6O)C(C)(C)C5CC[C@]43C)C2C1` (stereo not given in full): the Potency entry is “inactive”.

Turning to `CCOC(=O)CCN(C(=O)c1ccc2c(c1)nc(CNc1ccc(C(=N)N)cc1)n2C)c1ccccn1`, the Potency entry was “inactive”.

For `OC[C@H]1O[C@@H](OCCc2ccc(O)cc2)[C@H](O[C@@H]2OC[C@](O)(CO)[C@H]2O)[C@@H](O)[C@@H]1O`, the Potency entry was “inactive”.

On to `CC1=CC(=O)CC2C1(O)CCC(C)C21CC(c2ccoc2)OC1=O` (stereo not given), for which the Potency entry was “inactive”.

On to `C[C@H](NC(c1cccc(C[P+](=O)O)c1)[C@H](C)O)c1ccc(Cl)c(Cl)c1` (stereo not given in full), for which the Potency result is “inactive”.

On to `CCC(CC)C(=O)Nc1sc2c(c1C#N)CCC(C(C)(C)CC)C2` (stereo not given), for which the Potency entry is “inactive”.

In the case of `Nc1ccc(-c2cccc3c(=O)cc(N4CCOCC4)oc23)cc1`, the Potency entry is “inactive”.

`COC(=O)C1=CO[C@@H](O[C@@H]2O[C@H](CO[C@@H]3O[C@H](COC(=O)/C=C/c4cc(OC)c(O)c(OC)c4)[C@@H](O)[C@H](O)[C@H]3O)[C@@H](O)[C@H](O)[C@H]2O)[C@@H]2C(CO)=CC[C@H]12`: the Potency result was “inactive”.

Regarding `CCCOC(c1cc2nccc(C(=O)O)c2[nH]1)c1ccccc1Cl` (stereo not given), the Potency result is “inactive”.

In the case of `COC(=O)C1=CO[C@@H](O[C@@H]2O[C@H](CO)[C@@H](O)[C@H](O)[C@H]2O)C2C1C(=O)C[C@H]2C` (stereo not given in full), the Potency result is “inactive”.

As for `CC(C)(C)NCCCNC(=O)c1cccc(Br)c1`, the Potency result was “inactive”.

On to `CON(C)C(=O)[C@H](O)[C@H](Cc1ccccc1)NC(=O)c1cc2cc(Cl)ccc2[nH]1`, for which the Potency result was “inactive”.

Take `COc1cc(C(=O)OC[C@H]2O[C@@H](Oc3ccccc3/C=C/C(=O)O)[C@H](O)[C@@H](O)[C@@H]2O)cc(OC)c1OC`: the Potency result was “inactive”.
